From PubChem
Shown is part of a subset that was picked to be rich in hits.
Pf apPOL inh = Pf-apPOL DNA polymerase inhibition | Recombinant Pf-apPOL, molecular beacon fluorescence, 1.5 h | inhibition, % at 10 µM | hit rate 0.25% among 210,000 | AID 1794808
mHTT-CaM PPI inh = disrupts binding of mutant huntingtin to calmodulin. P42858. AlphaScreen His-mHTT/GST-CaM binding, luminescence. inhibition, % at 15 µM. hit rate 3.6% among 190,000. AID 1671202
Of the large screens only hits and unclear results are named; the others gave an inactive call. Rule as the data show it: active = inhibition above about 50%; inactive = the rest.

C=CCn1c(=O)c(C(=O)Nc2ccccc2)c(O)c2ccccc21	none
Cn1cccc1-c1cc2n(n1)CCCN2C(=O)CCC(=O)N1CCc2ccccc2C1	mHTT-CaM PPI inh 54.4
O=[N+]([O-])c1cc(NC2OCC(O)C(O)C2O)ccc1S(=O)(=O)O (stereo unspecified)	Pf apPOL inh 61.8
Cc1oc2c3c(ccc2c(=O)c1-c1ccccc1)OCN(Cc1ccccn1)C3	mHTT-CaM PPI inh 69.1
O=[N+]([O-])c1c(Cl)cc(O)c2c1C1C=CCC1C(c1ccc(Cl)cc1)N2 (stereo unspecified)	mHTT-CaM PPI inh 88
Cc1nc2ccccc2c(=O)n1Cc1ccco1	none
O=C(Cc1ccccc1)Nc1cc(-c2nc3ncccc3o2)ccc1Cl	none
CCOc1ccccc1NC(=O)C(CC)c1ccccc1 (stereo unspecified)	none
Cc1cccc(C(=O)N2CCc3c(c(C(=O)NCc4ccc(F)cc4)nn3C)C2)c1	mHTT-CaM PPI inh 73
Cc1ccc(C2=NC(=Cc3cccs3)C(=O)O2)cc1[N+](=O)[O-]	none (no result: mHTT-CaM PPI inh)
Cc1cccc(CN2CCN(C3CCN(C(=O)Nc4ccc(C)cc4Cl)CC3)C2=O)c1	none
CC1(C)CC(=O)C2=C(C1)Nc1cccnc1NC2c1ccc2c(c1)OCO2 (stereo unspecified)	none
O=C(Cn1ccc2c(=O)[nH]ccc21)Nc1ccccc1Cl	Pf apPOL inh 82
CCN(CC)Cc1cc(NC(C)=O)ccc1O	none
CCCc1[nH]nc2c1C1(C(=O)N(CC(=O)O)c3ccccc31)C(C#N)=C(N)O2 (stereo unspecified)	none
CC(C)n1cc2cc(C(=O)NCc3ccc(N4CCOCC4)cc3)sc2c1	none
CCCCOc1ccc(C(C)NC(=O)CCN2N=C(c3ccc(C)cc3)CCC2=O)cc1 (stereo unspecified)	none
CC(C)N1CCN(C(=O)c2cc3c(s2)CCN(C(=O)c2ccc(Cl)cc2)C3)CC1	none
COc1cc(-c2nc3ccccn3c2N=Cc2ccccc2)ccc1O	none
O=C(C1=CN(c2ccccc2F)c2cc(F)ccc2S1(=O)=O)N1CCOCC1	none
COc1cc(O)c(C(CCN2CCCC2)c2ccc3c(c2)OCO3)c(OC)c1 (stereo unspecified)	none
COc1cc2c(cc1O)CC[C@@H]1[C@@H]2CC[C@]2(C)[C@@H](O)CC[C@@H]12	none (no result: mHTT-CaM PPI inh)
O=C(CC1CCN(S(=O)(=O)c2ccc(Cl)s2)CC1)NCCN1CCCCC1	none
O=C(CC1COc2ccccc2NC1=O)Nc1cccc2ccccc12 (stereo unspecified)	mHTT-CaM PPI inh 68.9
CCOc1ccc2c(-c3cc4cc(Br)ccc4oc3=O)cc(=O)oc2c1	none
O=C1CS/C(=C(\C(Cl)=C(Cl)Cl)[N+](=O)[O-])N1c1ccc(F)cc1	none
CSc1cccc(NC(=O)N2CCC(N3CCN(Cc4ccc(C)cc4)C3=O)CC2)c1	none
COc1ccc(Cl)cc1NC(=O)CSc1nc(=O)n2cccc(C)c2n1	none
Cc1ccc(N(CC(=O)Nc2ccc(F)cc2)S(C)(=O)=O)c(C)c1	Pf apPOL inh 74.5
N#CC1=C(N)Oc2n[nH]c(-c3ccc(F)cc3)c2C1c1cccc(F)c1 (stereo unspecified)	none
CCCNC(=O)N1CCCC1c1nc(-c2cccc(C)c2)no1 (stereo unspecified)	none
COc1ccc(S(=O)(=O)N=C2C=CC(=O)c3ccccc32)cc1	mHTT-CaM PPI inh 98
O=S1(=O)N[C@@H](Cc2ccccc2)COc2cccc(N3CCN(Cc4ccccc4F)CC3)c21	mHTT-CaM PPI inh 89
O=C(CN1C(=O)C(=O)c2ccccc21)c1ccc(Cl)cc1	none
CC(=O)Nc1cc2c(cc1C(=O)c1ccccc1Cl)OCCO2	none
CCC(=O)N1c2ccccc2NC2=C(C(=O)CC(C)(C)C2)C1CC1CC=C(C)C1(C)C (stereo unspecified)	mHTT-CaM PPI inh 59
CCOc1cccc(N2CCN(C(=O)c3cccc(F)c3)C(C)C2=O)c1 (stereo unspecified)	none
COc1ccccc1CNC(=O)C(=O)Nc1cc(C)nc2ccccc12	none
Cc1cc2c(N3CCCC(C(=O)NCc4cccc(Cl)c4)C3)nccc2s1 (stereo unspecified)	none
COC(=O)c1ccccc1NC(=O)N1CCC2(CC1)Nc1cc(F)ccc1-n1cccc12	none
CCn1c(C2CCN(S(=O)(=O)c3ccc4c(c3)CCCC4)C2)nc2ccncc21 (stereo unspecified)	mHTT-CaM PPI inh 92.6
CC(C)(C)c1cc(C(=O)NCc2ccc(F)cc2)nc2ccnn12	none
COc1ccccc1C1(CNC(=O)C2CC(=O)N(c3ccc(C)c(C)c3)C2)CCOCC1 (stereo unspecified)	none
N#CC(=C(O)CCCN1C(=O)c2ccccc2C1=O)c1nc2ccccc2[nH]1	none
COc1ccc(C2=C(Nc3ccc(C(N)=O)cc3)c3ccccc3C2=O)cc1	none
CCn1cc(CN2CCC(C(=O)NCc3ccc(F)cc3)CC2)c2cc(OC)ccc21	none
Cc1ccc2c(c1)NC1(CCN(C(=O)c3ccc(Cl)cc3)CC1)c1cccn1-2	mHTT-CaM PPI inh 53
O=C(C(c1ccccc1)c1ccccc1)N1CCN(c2ccc([N+](=O)[O-])cc2)CC1	none
CCN1C(=O)/C(=C\c2nc3ccccc3c(=O)n2CC)c2ccccc21	mHTT-CaM PPI inh 100
CCSc1nnc(NC(=O)Cc2csc(NC(=O)c3cnccn3)n2)s1	mHTT-CaM PPI inh 88.4
O=C1NC(=Nc2ccccc2Cl)S/C1=C/c1ccc([N+](=O)[O-])cc1	none
CC(=O)Nc1cccc(N2CC(C(=O)Nc3ccc(C)cc3Cl)CC2=O)c1 (stereo unspecified)	none
CCN1C(=O)/C(=c2/sc3nc4ccccc4n3c2=O)c2ccccc21	none
Cc1ccc(S(=O)(=O)N2CCc3nc(NC(=O)c4cnccn4)sc3C2)cc1	none
O=C(CN1C(=O)/C(=C/c2ccc(Cl)cc2)Sc2ccccc21)NCCN1CCCC1	none
COc1ccc(-c2csc(/C(C#N)=C/Nc3ccc(Cl)cc3)n2)cc1OC	none
CCN(CC)S(=O)(=O)N1CCCC(C(=O)NCc2ccccc2)C1 (stereo unspecified)	none
COc1ccc(CN2CCc3nc(Nc4ccc(F)cc4F)ncc3C2)c(OC)c1OC	mHTT-CaM PPI inh 53
Cc1ccc(-c2cncc(C(=O)Nc3cccc(Cl)c3)c2)cc1	none
CCC(=O)Nc1nc(C)c(-c2csc(Nc3cccc(C(C)=O)c3)n2)s1	none
CC(=O)Nc1c(C(=O)c2ccc(F)cc2)oc2ccc(Cl)cc12	none
Cc1ccc(F)c(NC(=O)c2cc(C)n3nc(C)cc3n2)c1	none
CCC(Sc1nnnn1-c1ccccc1)C(=O)Nc1nc2ccccc2s1 (stereo unspecified)	mHTT-CaM PPI inh 52
COc1cccc(CNc2ccc3cn[nH]c3c2)c1OC	mHTT-CaM PPI inh 54
N#CC1=C(N)Oc2n[nH]c(-c3ccc(Cl)c(Cl)c3)c2C1c1cccc(O)c1 (stereo unspecified)	mHTT-CaM PPI inh 100
O=C(c1ccccc1I)N1CCN(c2cccc(Cl)c2)CC1	mHTT-CaM PPI inh 76.8
CCOc1ccc(C=C2Oc3ccc(C(=O)OC)cc3C2=O)cc1	none
CC1=NN(C(=O)c2ccc(Cl)cc2)C(O)(c2cccc([N+](=O)[O-])c2)C1 (stereo unspecified)	none
Cc1ccc(CNC(=O)N2CCCC(C)(C(=O)NCc3ccccc3C)C2)cc1 (stereo unspecified)	none
COc1ccccc1C(NC(=O)C1CCCCC1)c1ccc2cccnc2c1O (stereo unspecified)	mHTT-CaM PPI inh 100
